The record followed here is PubChem BioAssay.

“And” between values parts separate entries of the source, which are not always exact repeats. Identical values can stand only once.

One experiment in a line: sensitizers of A549 cells to miR-34 induction, primary screen, imaging, A549 dox-inducible miR-34, nuclei and caspase counts (AID 1347080). Note: test concentration not given here. The settings on record: A549 miR-34 inducible, Hoechst nuclei count, 48 h; measured here: total cells with miR-34 induction; stronger effect = lower value.
For `CC(=O)Nc1cccc(-c2nn(CC(=O)Nc3cnn(C)n3)c3ccccc23)c1`, the cell count came out at 8450.

For `Cc1cc(NC(=O)Cn2ncc3cc(-c4ccc(F)c(F)c4)ccc32)n(C)n1`, the cell count turned out to be 4810.

Turning to `O=C(O)CCC(=O)Nc1ccc(Br)cn1`, the cell count is 8810.

For `CC(C)SC1OC(CO)C(O)C(O)C1O` (stereo not given), the cell count is 8290.

Take `COC1C=CO[C@@]2(C)Oc3c(C)c(O)c4c(O)c(c(C=NN5CCN(C6CCCC6)CC5)c(O)c4c3C2=O)NC(=O)C(C)=CC=CC(C)C(O)C(C)C(O)C(C)C(OC(C)=O)C1C` (stereo not given in full): the cell count was 6670 and 7260.

For `Cc1nsc(NC(=O)N[C@@H]2CCCC[C@H]2c2ccccc2)n1`, the cell count came out at 7510.

For `O=C(c1ccnc(Cl)c1)N1CCc2[nH]nc(C3CCC3)c2C1`, the cell count stood at 9170.

Take `Cc1cc(C)nc(-c2cnn(CC(=O)Nc3cnn(C)n3)c2)n1`: the cell count is 8470.

For `O=C(O)c1ccc(-c2ccccc2[N+](=O)[O-])o1`, the cell count was 8650.

With `O=C(NCC(c1ccccc1)c1ccccc1)Nc1nncs1`, the cell count came out at 7570.

For the compound `O=C1NCC(=O)N2CCCC12` (stereo not given), the cell count stood at 8240.

Take `CCc1nc(NC(=O)NCCc2nc(-c3ccc(C)cc3)no2)nn1C`: the cell count was 7240.

As to `CC1(C)CC(=O)c2c(N)ncnc2C1`, the cell count is 9160.

Take `Cc1nsc(NC(=O)N2CCCCC2c2nc(C(C)C)no2)n1` (stereo not given): the cell count was found to be 9100.

Consider `O=C(Cn1nc(Cc2ccccc2)c2ccccc2c1=O)NCCc1ccco1`, for which the cell count was 8560.

Turning to `COc1ccccc1C(=O)N1CCC(n2cc(-c3ccccn3)nn2)CC1`, the cell count was 8760.

`NS(=O)(=O)c1ccc(F)cc1`: the cell count came to 9050.

Take `O=C(Nc1n[nH]c(-c2ccco2)n1)N1CCc2ccccc2C1`: the cell count is 7540.

Turning to `Cc1csc(CNC(=O)Cc2csc(-c3ccccc3)n2)n1`, the cell count was found to be 8110.

Regarding `O=C(NCc1ccccn1)c1ccc(Oc2ccccc2)cc1`, the cell count was found to be 8650.

`COc1cccc2c(=O)n(Cc3ccc4ncccc4c3)cnc12`: the cell count turned out to be 8080.

As for `CCNC(=O)c1cccnc1N1CCN(c2ccc(Cl)cc2)CC1`, the cell count stood at 7830.

Consider `CN=C(NC)NCc1ccccc1`, for which the cell count is 9010.

For the compound `Cc1nsc(NC(=O)NC2Cc3ccccc3C2)n1`, the cell count amounted to 7330.

For `Cc1c(Br)c(=O)oc2c(Br)c(O)ccc12`, the cell count was 8490.

In the case of `CCc1noc(Cn2cnc3sc4c(c3c2=O)CCC(C)C4)n1` (stereo not given), the cell count is 8510.

Consider `O=c1c2nccnc2ncn1Cc1ccc2nsnc2c1`, for which the cell count was determined as 8120.

As to `O=c1ccn2c(n1)OC1C(O)C(CO)OC12` (stereo not given), the cell count was determined as 8620.

On to `NCC1OC(OC2C(CO)OC(OC3C(O)C(N)CC(N)C3OC3OC(CO)C(O)C(O)C3N)C2O)C(N)C(O)C1O` (stereo not given), for which the cell count amounted to 9400.

Take `CCn1ncc(NC(=O)Cn2nc(C)c(-c3ccc(-n4cccn4)cc3)c2C)n1`: the cell count was determined as 4370.

Consider `O=S(=O)(Nc1cc(-c2cccs2)nn1-c1ccc(F)cc1)c1cccc(F)c1`, for which the cell count is 7390.

`CN1CCC(CN(C)Cc2ccc(-c3nc(-c4ccncc4)cc(=O)[nH]3)cc2)CC1`: the cell count stood at 9330.

Consider `CSc1ccccc1C(=O)N1CCc2[nH]nc(COc3ccccc3)c2C1`, for which the cell count is 8390.

Regarding `c1ccc2c(c1)OCC(CNc1ncnc3nc[nH]c13)O2` (stereo not given), the cell count amounted to 6310.

For the compound `O=C(Nc1c[nH]c2ccccc12)c1cccnc1`, the cell count turned out to be 8140.

In the case of `CCn1ncc2[nH]c(-c3cnn(C)c3-c3ccccc3)nc21`, the cell count was determined as 8480.

Turning to `Cc1cc(-c2cnn(CC(=O)Nc3ccnn3Cc3ccccc3)c2)nc(N)n1`, the cell count worked out at 8320.

For the compound `Cc1cccc(C)c1OCC(=O)O`, the cell count was determined as 8740.

With `Cc1cc(=O)oc2cc(OC3OC(CO)C(O)C(O)C3O)ccc12` (stereo not given), the cell count worked out at 8660.

As for `O=C1CN(c2ncnc3nc[nH]c23)CCN1Cc1cccc(F)c1`, the cell count was determined as 7800.

The experiment is the same for the next values; noted with them: A549 miR-34 inducible, Hoechst nuclei count, 48 h; measured here: total cells without miR-34 induction.
Consider `CC(=O)Nc1cccc(-c2nn(CC(=O)Nc3cnn(C)n3)c3ccccc23)c1`, for which the cell count is 9550.

For the compound `Cc1cc(NC(=O)Cn2ncc3cc(-c4ccc(F)c(F)c4)ccc32)n(C)n1`, the cell count came out at 5490.

With `O=C(O)CCC(=O)Nc1ccc(Br)cn1`, the cell count was determined as 10300.

For the compound `CC(C)SC1OC(CO)C(O)C(O)C1O` (stereo not given), the cell count came to 9350.

With `COC1C=CO[C@@]2(C)Oc3c(C)c(O)c4c(O)c(c(C=NN5CCN(C6CCCC6)CC5)c(O)c4c3C2=O)NC(=O)C(C)=CC=CC(C)C(O)C(C)C(O)C(C)C(OC(C)=O)C1C` (stereo not given in full), the cell count was 5310 and 7750.

In the case of `Cc1nsc(NC(=O)N[C@@H]2CCCC[C@H]2c2ccccc2)n1`, the cell count came to 9150.

As to `O=C(c1ccnc(Cl)c1)N1CCc2[nH]nc(C3CCC3)c2C1`, the cell count amounted to 9930.

Consider `Cc1cc(C)nc(-c2cnn(CC(=O)Nc3cnn(C)n3)c2)n1`, for which the cell count stood at 9620.

With `O=C(O)c1ccc(-c2ccccc2[N+](=O)[O-])o1`, the cell count was 9710.

On to `O=C(NCC(c1ccccc1)c1ccccc1)Nc1nncs1`, for which the cell count stood at 8970.

For `O=C1NCC(=O)N2CCCC12` (stereo not given), the cell count stood at 9240.

`CCc1nc(NC(=O)NCCc2nc(-c3ccc(C)cc3)no2)nn1C`: the cell count was 8670.

With `CC1(C)CC(=O)c2c(N)ncnc2C1`, the cell count was 10200.

In the case of `Cc1nsc(NC(=O)N2CCCCC2c2nc(C(C)C)no2)n1` (stereo not given), the cell count came out at 10000.

Take `O=C(Cn1nc(Cc2ccccc2)c2ccccc2c1=O)NCCc1ccco1`: the cell count stood at 9130.

On to `COc1ccccc1C(=O)N1CCC(n2cc(-c3ccccn3)nn2)CC1`, for which the cell count is 9560.

For the compound `NS(=O)(=O)c1ccc(F)cc1`, the cell count is 10100.

In the case of `O=C(Nc1n[nH]c(-c2ccco2)n1)N1CCc2ccccc2C1`, the cell count is 8420.

With `Cc1csc(CNC(=O)Cc2csc(-c3ccccc3)n2)n1`, the cell count came out at 8710.

For `O=C(NCc1ccccn1)c1ccc(Oc2ccccc2)cc1`, the cell count is 9270.

As to `COc1cccc2c(=O)n(Cc3ccc4ncccc4c3)cnc12`, the cell count was found to be 9140.

With `CCNC(=O)c1cccnc1N1CCN(c2ccc(Cl)cc2)CC1`, the cell count came out at 8970.

For the compound `CN=C(NC)NCc1ccccc1`, the cell count was 9830.

As to `Cc1nsc(NC(=O)NC2Cc3ccccc3C2)n1`, the cell count amounted to 9710.

Regarding `Cc1c(Br)c(=O)oc2c(Br)c(O)ccc12`, the cell count came out at 9870.

Turning to `CCc1noc(Cn2cnc3sc4c(c3c2=O)CCC(C)C4)n1` (stereo not given), the cell count stood at 9340.

Turning to `O=c1c2nccnc2ncn1Cc1ccc2nsnc2c1`, the cell count amounted to 9250.

For the compound `O=c1ccn2c(n1)OC1C(O)C(CO)OC12` (stereo not given), the cell count was found to be 9930.

For `NCC1OC(OC2C(CO)OC(OC3C(O)C(N)CC(N)C3OC3OC(CO)C(O)C(O)C3N)C2O)C(N)C(O)C1O` (stereo not given), the cell count was 10400.

For `CCn1ncc(NC(=O)Cn2nc(C)c(-c3ccc(-n4cccn4)cc3)c2C)n1`, the cell count was 5020.

As for `O=S(=O)(Nc1cc(-c2cccs2)nn1-c1ccc(F)cc1)c1cccc(F)c1`, the cell count turned out to be 8190.

`CN1CCC(CN(C)Cc2ccc(-c3nc(-c4ccncc4)cc(=O)[nH]3)cc2)CC1`: the cell count was found to be 9930.

Consider `CSc1ccccc1C(=O)N1CCc2[nH]nc(COc3ccccc3)c2C1`, for which the cell count was determined as 8920.

Consider `c1ccc2c(c1)OCC(CNc1ncnc3nc[nH]c13)O2` (stereo not given), for which the cell count was determined as 8020.

Take `O=C(Nc1c[nH]c2ccccc12)c1cccnc1`: the cell count was 9200.

As to `CCn1ncc2[nH]c(-c3cnn(C)c3-c3ccccc3)nc21`, the cell count worked out at 9640.

As for `Cc1cc(-c2cnn(CC(=O)Nc3ccnn3Cc3ccccc3)c2)nc(N)n1`, the cell count amounted to 8980.

For `Cc1cccc(C)c1OCC(=O)O`, the cell count is 9510.

With `Cc1cc(=O)oc2cc(OC3OC(CO)C(O)C(O)C3O)ccc12` (stereo not given), the cell count is 9900.

Regarding `O=C1CN(c2ncnc3nc[nH]c23)CCN1Cc1cccc(F)c1`, the cell count is 9720.
